Settings in all cases: concentration: 1 μM, replicates: in singlicate; n = 1
The subject of assay [1] is T1, DCAMKL2.
T1 construct: gene DCLK2

The subject of assay [2] is T2, DCAMKL3.
T2 construct: gene DCLK3

Assay [3] has as its system DDR1.
In assay [4] the test system is DDR2.
The subject of assay [5] is T3, DLK.
T3 construct: gene MAP3K12

The test system of assay [6] is T4, DMPK2.
T4 construct: gene CDC42BPG

The subject of assay [7] is DMPK.
The test system of assay [8] is T5, DRAK1.
T5 construct: gene STK17A

In assay [9] the test system is T6, DRAK2.
T6 construct: gene STK17B

Assay [10] concerns DYRK1A.
In assay [11] the test system is DYRK1B.
Assay [12] deals with DYRK2.
Assay [13] deals with EGFR.
Assay [14] concerns EIF2AK1.
Assay [15] relates to EPHA1.
In assay [16] the test system is EPHA2.
The test system of assay [17] is EPHA3.
The subject of assay [18] is EPHA4.
Assay [19] has as its system EPHA5.
In assay [20] the test system is EPHA6.
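Also: KINOMEscan kinase panel screen.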

With `COc1cc(Nc2ncc3c(C)nc(-c4cc5ccccc5[nH]4)n3n2)cc(OC)c1OC` [GW869516], the “%Inh” value in assay [1] was 0%; in assay [2] it was 0%; in [3] it was 52%; in assay [4], 52%; in [5], 22%; in assay [6], 0%. The “%Inh” value in assay [7] is 0%; in [8] it was 30%; in [9] it was 10%; in assay [10] it was 85%; in assay [11] it was 81%; in [12], 0%. For the same compound, the “%Inh” value in assay [13] is on record as 0%; in assay [14], 0%; in [15], 41%; in assay [16], 49%; in assay [17] it was 7%; in assay [18], 46%. The entries for the “%Inh” value in assay [19] and in assay [20] were 16% and 0%, respectively.

On to `COc1ccc(Nc2nccc(N3CCC(NC(=O)Nc4cccc(OC)c4)C3)n2)cc1` (centres unmarked) [GSK1379742], for which the “%Inh” value in assay [1] worked out at 0%; in [2], 13%; in assay [3], 8%; in [4], 24%; in assay [5], 46%; in assay [6], 0%. The “%Inh” value in [7] is reported as 0%; in assay [8] it was 8%; in assay [9], 0%; in assay [10], 4%; in [11], 0%; in assay [12] it was 0%. Further, the “%Inh” value in [13] stood at 20%; in assay [14], 0%; in assay [15], 10%; in assay [16], 0%; in assay [17] it was 0%; in assay [18], 1%. For the same compound, the “%Inh” value in assay [19] is 0%; in [20] it was 8%.

`Cc1ccc(S(=O)(=O)Nc2ccc(Nc3nccc(Nc4cccc5[nH]ncc45)n3)cc2)cc1` [GSK581271]: the “%Inh” value in [1] is on record as 5%; in assay [2] it was 21%; in assay [3], 82%; in [4] it was 36%; in assay [5], 0%; in assay [6], 0%. In addition, the “%Inh” value in [7] was 0%; in [8], 61%; in assay [9], 7%; in assay [10], 16%; in assay [11], 0%; in [12], 12%. Besides, the “%Inh” value was 42% in assay [13]; 0% in [14]; 66% in assay [15]; 21% in assay [16]; 0% in assay [17]; 13% in [18]. For the same compound, the “%Inh” value in assay [19] and in assay [20] was 0% throughout.

As for `CN1CCN(CCCNc2nccc(-c3c(-c4ccc(F)cc4)nn4cc(C(F)(F)F)ccc34)n2)CC1` [GW621581], the “%Inh” value in [1] came out at 0%; in assay [2], 25%; in [3], 100%; in assay [4], 81%; in assay [5] it was 16%; in [6], 0%. The “%Inh” value in assay [7] was determined as 0%; in assay [8] it was 33%; in assay [9], 0%; in assay [10], 5%; in assay [11], 0%; in assay [12], 4%. Further, the “%Inh” value was 23% in [13]; 0% in assay [14]; 42% in assay [15]; 0% in assay [16]; 0% in assay [17]; 1% in assay [18]. Besides, the “%Inh” value was 0% in assay [19] and 8% in [20].

On to `NCCCC(NC(=O)c1cc(Br)c(-c2ccnc3[nH]ccc23)s1)c1ccccc1.O=C(O)C(F)(F)F.O=C(O)C(F)(F)F` (centres unmarked) [GSK1287544], for which the “%Inh” value in assay [1] turned out to be 3%; in [2] it was 0%; in [3] it was 0%; in assay [4], 2%; in assay [5], 17%; in assay [6] it was 94.2%. The “%Inh” value in assay [7] is listed as 28%; in assay [8], 61%; in [9], 0%; in [10] it was 48%; in [11], 22%; in assay [12] it was 37%. Further, the “%Inh” value came to 4% in assay [13]; 0% in assay [14]; 6% in [15]; 0% in assay [16]; 0% in assay [17]; 11% in assay [18]. The “%Inh” value in assay [19] is 5%; in [20], 18%.

With `Cl.Cl.NCC(NC(=O)c1cc(-c2ccccc2)c(-c2ccnc3[nH]ccc23)s1)c1ccccc1` (centres unmarked) [GSK1321561], the “%Inh” value in [1] turned out to be 0%; in assay [2], 10%; in assay [3], 99.7%; in assay [4] it was 76%; in assay [5], 35%; in assay [6] it was 94.7%. For the same compound, the “%Inh” value was determined as 82% in [7]; 41% in assay [8]; 0% in assay [9]; 13% in assay [10]; 100% in [11]; 25% in assay [12]. Further, the “%Inh” value in [13] was 84%; in assay [14], 0%; in assay [15], 26%; in assay [16] it was 21%; in [17], 38%; in [18], 2%. For the same compound, the figures for the “%Inh” value in assay [19] and in assay [20] were 6% and 34%, respectively.

Regarding `O=C(Nc1cccc(-c2nn3ccccc3c2-c2ccnc(Nc3cccc(F)c3)n2)c1)c1c(F)ccc(F)c1Cl` [GSK357952], the “%Inh” value came out at 7% in assay [1]; 1% in assay [2]; 100% in assay [3]; 82% in assay [4]; 3% in assay [5]; 19% in assay [6]. For the same compound, the “%Inh” value in [7] amounted to 0%; in assay [8], 3%; in assay [9], 0%; in assay [10], 6%; in assay [11], 0%; in [12] it was 11%. In addition, the “%Inh” value in [13] was 100%; in [14], 39%; in assay [15] it was 5%; in assay [16], 0%; in assay [17] it was 0%; in assay [18], 25%. For the same compound, the “%Inh” value was determined as 0% in [19] and 15% in assay [20].

Consider `Nc1ncc(-c2cccnc2)c2scc(-c3ccc4c(c3)CCN4C(=O)Cc3ccccc3)c12` [GSK683281], for which the “%Inh” value in assay [1] is recorded as 1%; in assay [2] it was 34%; in assay [3], 63%; in assay [4] it was 0%; in assay [5] it was 6%; in [6], 72%. The “%Inh” value in [7] was determined as 4%; in [8] it was 1%; in assay [9], 0%; in assay [10], 23%; in assay [11], 27%; in assay [12], 24%. The “%Inh” value in [13] is listed as 16%; in assay [14], 25%; in assay [15] it was 13%; in [16] it was 8%; in assay [17] it was 0%; in assay [18], 7%. Moreover, the “%Inh” value is 0% in [19] and 11% in assay [20].

For `O=C(Nc1n[nH]c2nc(-c3ccc(O)cc3)ccc12)C1CC1` [SB-710363], the “%Inh” value in [1] turned out to be 0%; in assay [2], 76%; in assay [3], 0%; in assay [4] it was 27%; in assay [5] it was 0%; in assay [6] it was 0%. Moreover, the “%Inh” value in assay [7] is given as 0%; in [8], 93.4%; in assay [9] it was 26%; in [10], 62%; in assay [11], 65%; in [12], 97.2%. For the same compound, the “%Inh” value was 0% in assay [13]; 0% in [14]; 0% in [15]; 0% in assay [16]; 16% in assay [17]; 3% in [18]. Further, the “%Inh” value in assay [19] was determined as 0%; in [20], 17%.

Regarding `O=C(Nc1cccc(Oc2ccc3nc(NC(=O)C4CC4)cn3n2)c1)c1ccccc1C(F)(F)F`, the “%Inh” value in assay [1] is on record as 0%; in assay [2], 0%; in assay [3], 98.9%; in assay [4], 88%; in [5], 7%; in assay [6], 17%. Further, the “%Inh” value stood at 0% in assay [7]; 0% in [8]; 21% in assay [9]; 12% in [10]; 12% in [11]; 0% in [12]. Besides, the “%Inh” value in assay [13] amounted to 82%; in [14], 0%; in [15], 35%; in assay [16], 29%; in [17], 3%; in assay [18], 28%. Further, the “%Inh” value in assay [19] worked out at 0%; in assay [20], 16%.

For the origin of these results see PMC5540273 (PLoS ONE, 2017).
